This note sets out measurements from PubChem BioAssay AID1345085 (National Center for Advancing Translational Sciences (NCATS), 2018).

Structures are written as SMILES. Records with an inconclusive call do not appear. The source made the active and inactive calls. Calls follow the shape of the dose curve; as a rule, active = well fitted cell-killing curve with a large enough effect; inconclusive = small, poorly fitted or top-dose-only effect, or effect the other way; inactive = no such curve, though single readings can be large or run the other way.

The test system of this assay is JEG-3. Nature of the assay: Confirmatory qHTS for gynecologic anti-cancer compounds from libraries of approved drugs and bioactive compounds. Also: nearly all actives have a fitted effect of over 55% in size. The settings on record: gynecologic cancer cell panel viability, ATPlite luminescence, 48 h; series mostly up to 57.6 µM. In outline: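 ATP-based luminescent viability (ATPlite) after 48 h drug treatment at 37 °C, 5% CO2, across 57.5 uM–0.977 nM in 1:3 steps. Cells seeded at 1,000 per well 16 h beforehand; IC50 values computed, HEK 293T as selectivity control.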
In general terms: qHTS replaces the single test concentration by a dilution series.
Potency is read from the fitted curve at half-maximal effect.

In the case of `CC[C@@]1(O)C(=O)OCc2c1cc1n(c2=O)Cc2cc3c(CN(C)C)c(O)ccc3nc2-1`, the Potency is 1.09 µM (active).
As for `COCCOc1ccc2c(c1)ncn2-c1ccc2cccc(N3CCC(N)CC3)c2n1`, the figure is 10.9 µM (active).
As for `CNC(=O)c1nn(C)c2c1C(C)(C)Cc1cnc(Nc3ccc(N4CCN(C)CC4)cc3)nc1-2`, the figure is 6.85 µM (active); as for `CNC(=O)c1ccccc1Sc1ccc2c(/C=C/c3ccccn3)n[nH]c2c1`, 13.7 µM (active).
As for `CCCCN(CCCC)CC(O)c1cc(Cl)cc2c1-c1ccc(Cl)cc1/C2=C/c1ccc(Cl)cc1` (stereo not drawn), the entry is “inactive”; as for `Cn1c(=O)c(-c2c(Cl)cccc2Cl)cc2cnc(Nc3cccc(C(=O)O)c3)nc21`, “inactive”; as for `OC[C@H]1O[C@@H](n2cnc3c(=S)nc[nH]c32)[C@H](O)[C@@H]1O`, 4.85 µM (active).
As to `COCCOc1nc(-c2ccc(Cl)c(Cl)c2)n(-c2ccc(NC(=O)CCl)cc2)n1`, the Potency is 19.3 µM (active).
In the case of `CCN(CC)CCOc1ccc(/C(=C(\Cl)c2ccccc2)c2ccccc2)cc1`, the Potency was 89.1 µM (active).
On to `CCn1c(-c2nonc2N)nc2c(C#CC(C)(C)O)ncc(OCC3CCCNC3)c21` (stereo not drawn), for which the Potency entry was “inactive”.
As for `COc1cc2c(Nc3ccc(NC(=O)c4ccccc4)cc3)ncnc2cc1OCCCN1CCOCC1`, the figure is 27.3 µM (active); as for `COc1cc2nccc(Oc3ccc(NC(=O)C4(C(=O)Nc5ccc(F)cc5)CC4)cc3)c2cc1OC`, 10.9 µM (active); as for `O=C(Nc1cccnc1)N1CCC(Cc2cccc(Oc3ccc(C(F)(F)F)cn3)c2)CC1`, 7.69 µM (active).
With `COc1ccc(-c2cc3nccn3c(Nc3ncccc3C(N)=O)n2)cc1OC`, the Potency is 12.2 µM (active).
Turning to `Cc1nc2ccc(CN(C)c3ccc(C(=O)NC(CCC(=O)O)C(=O)O)s3)cc2c(=O)[nH]1` (stereo not drawn), the Potency entry is “inactive”.
Under `COc1cccc2cc(-c3nc(C4CCC(C(=O)O)CC4)n4ncnc(N)c34)[nH]c12` (stereo not drawn) stands “inactive”; under `CC(C)C[C@H](NC(=O)[C@@H](NC(=O)c1cccc(-c2ccccc2)n1)[C@@H](C)O)B(O)O`, 1.53 µM (active); under `COc1cc2c(c(OC)c1OC)-c1ccc(OC)c(=O)cc1[C@@H](NC(C)=O)CC2`, 0.178 µM (active).
Turning to `Nc1ccccc1NC(=O)c1ccc(CNC(=O)OCc2cccnc2)cc1`, the Potency was 3.85 µM (active).
As for `COc1cc2c(NC3CCN(C(C)C)CC3)nc(C3CCCCC3)nc2cc1OCCCN1CCCC1`, the figure is 10.9 µM (active); as for `NC(=O)c1cccc2cn(-c3ccc([C@@H]4CCCNC4)cc3)nc12`, “inactive”.
As for `CCC(=O)N1CCN(c2ccc(-n3c(=O)ccc4cnc5ccc(-c6cnc7ccccc7c6)cc5c43)cc2C(F)(F)F)CC1`, the figure is 6.27 µM (active); as for `Cc1ccc(C(=O)N(CCCN)C(c2oc3cc(Cl)ccc3c(=O)c2Cc2ccccc2)C(C)C)cc1` (stereo not drawn), 0.109 µM (active).
As for `Cn1cnc2c(F)c(Nc3ccc(Br)cc3F)c(C(=O)NOCCO)cc21`, the entry is “inactive”; as for `CCS(=O)(=O)N1CCN(c2ccc(Nc3ncc(C(N)=O)c(NC4CC4)n3)cc2)CC1`, 9.68 µM (active); as for `CCc1c2c(nc3ccc(O)cc13)-c1cc3c(c(=O)n1C2)COC(=O)[C@]3(O)CC`, 0.122 µM (active).
Consider `COc1cc2ncnc(Nc3ccc(F)c(Cl)c3)c2cc1OCCCN1CCOCC1`, for which the Potency result is “inactive”.
As for `CN(C[C@@H]1COCCO1)S(=O)(=O)Nc1ccc2ccc3ncc(-c4cnn(C)c4)cc3c(=O)c2c1`, the entry is “inactive”; as for `CS(=O)(=O)c1ccc(C(=O)Nc2ccc(Cl)c(-c3ccccn3)c2)c(Cl)c1`, “inactive”.
As for `C1CCC(C(CC2CCCCN2)C2CCCCC2)CC1` (stereo not drawn), the figure is 27.3 µM (active).
Under `FC(F)(F)c1ccc(/C=C/c2nc(COc3ccc(CCCCn4ccnn4)cc3)co2)cc1` stands 0.0172 µM (active); under `CCN(CC)CCCC(C)Nc1ccnc2cc(Cl)ccc12` (stereo not drawn), “inactive”.
With `O=c1c2ccccc2nc2n1CCc1c-2[nH]c2ccccc12`, the Potency entry is “inactive”.
